Compound activity from PubChem BioAssay.
Compounds with a hit are over-represented: about 7.4% of the library has one in this group of screens.
SNCA expr inh – Primary qHTS assay for inhibitors of alpha-synuclein gene (SNCA) expression. HEK-293 SNCA-luciferase knock-in, luminescence, 24 h. Potency, µM (series often up to 57.2 µM), inactives show top-dose activity change, negative = inhibition, hits mostly inhibitors. hit rate 0.17% among 140,000;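 note: plate controls were DMSO cells for no effect and cell-free wells for full effect; nearly all actives have a fitted effect of over 45% in size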
HEK293 tox – Cytotoxic Profiling in HEK 293 Cell Line of Diverse Libraries Using Quantitative High-Throughput Screening; Potency, µM (highest dose often 115 µM), inactives show at the top dose activity change, negative = cytotoxicity, hits mostly inhibitors; AID 1345083, 2018; hit rate 6.6% among 94,000; HEK 293 viability, ATP luminescence (CellTiter-Glo), 48-72 h; note: nearly all actives have a fitted effect of over 60% in size
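Cytotoxicity was scored by loss of ATP-coupled luminescence (CellTiter-Glo) in HEK 293 cells. Compound treatment ran 48 or 72 hr at 37 degree Celsius, 5% CO2, 95% humidity.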
HEK293 viab – GF-AFC viability counterscreen for inhibitors of alpha-synuclein gene (SNCA) expression; Potency, µM (top dose mostly 57.1 µM), inactives show at the highest dose activity change, negative = cytotoxicity, usual class: cytotoxic; hit rate 0.12% among 150,000; HEK-293-SNCA-luc viability, GF-AFC fluorescence, 24 h;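 note: 0% = DMSO-treated cells and -100% = medium-only wells without cells; nearly all actives have a fitted effect of over 30% in size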
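Cytotoxicity counterscreen: after 24 h compound treatment of genome-edited SNCA-luciferase HEK-293 cells, live-cell protease substrate GF-AFC read by fluorescence after 30 min; activity scaled between DMSO (0%) and medium-only (-100%), curves Hill-fitted.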
hNpr1 antagonist – Natriuretic polypeptide receptor (hNpr1) antagonism - Primary qHTS | Atrial natriuretic peptide receptor 1 (Homo sapiens), P16066 | HEK293 hNpr1 GloSensor cGMP, ANP-stimulated luminescence | Potency, µM (series often up to 46.3 µM), without a hit: top-dose activity change, negative = inhibition, actives largely listed as inhibitors | hit rate 1.6% among 76,000 | AID 1347048, 2019; calls by dose curve; note: nearly all actives have a fitted effect of over 60% in size
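Compound pre-incubated 30 min at room temperature on GloSensor-loaded HEK293 cells stably carrying hNpr1 and the pGS-40F cGMP biosensor. Stimulation uses hNppA at 0.1 nM final; luminescence is taken at baseline and 20 min post-agonist.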
NIH3T3 tox – Cytotoxic Profiling in NIH 3T3 Cell Line of Diverse Libraries Using Quantitative High-Throughput Screening; NIH 3T3 viability, CellTiter-Glo ATP luminescence, 48-72 h; Potency, µM (top dose mostly 96.7 µM), without a hit: top-dose activity change, negative = cytotoxicity, usual class: inhibitors; hit rate 4.3% among 94,000; AID 1345082, 2018; note: nearly all actives have a fitted effect of over 55% in size
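Cells were seeded at 400 per well, treated with pin-transferred compound, and kept 48 or 72 hr at 37 °C before CellTiter-Glo addition and luminescence imaging of cellular ATP.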
FLuc inh – Firefly luciferase inhibition profiling of diverse chemical library using quantitative high-throughput screening; purified P. pyralis luciferase, luminescence, biochemical; Luciferin 4-monooxygenase (Photinus pyralis), P08659; hit rate 2.5% among 76,000; Potency, µM (series often up to 115 µM), most hits filed as inhibitors; note: nearly all actives have a fitted effect of over 65% in size
Target sequence (P08659 whole entry, looked up): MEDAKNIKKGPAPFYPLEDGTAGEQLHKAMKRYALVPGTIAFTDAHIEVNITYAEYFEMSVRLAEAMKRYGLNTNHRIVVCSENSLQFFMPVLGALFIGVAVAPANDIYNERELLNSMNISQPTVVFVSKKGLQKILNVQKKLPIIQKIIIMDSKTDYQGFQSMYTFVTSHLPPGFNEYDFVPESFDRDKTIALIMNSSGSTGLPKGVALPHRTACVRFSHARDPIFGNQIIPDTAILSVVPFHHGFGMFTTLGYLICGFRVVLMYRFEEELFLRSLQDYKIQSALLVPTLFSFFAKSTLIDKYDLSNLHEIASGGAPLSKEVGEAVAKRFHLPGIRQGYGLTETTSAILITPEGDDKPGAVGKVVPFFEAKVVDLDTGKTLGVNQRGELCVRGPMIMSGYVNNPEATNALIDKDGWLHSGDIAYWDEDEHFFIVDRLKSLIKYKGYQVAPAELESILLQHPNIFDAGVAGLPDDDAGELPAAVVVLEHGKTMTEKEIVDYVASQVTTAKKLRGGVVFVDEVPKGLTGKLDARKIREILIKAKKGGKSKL
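Inhibitors were tested against purified firefly luciferase in a biochemical, low-substrate format (both substrates at 10uM) and luminescence measured with a CCD imager.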
Starred values were filed as active, the others as inactive; i = inactive; ? = inconclusive; / = not tested or not shown; ! = not active in a repeat; [ ] = remark or other dose. Unless noted, calls come from the whole dose curve; as a rule, active = well fitted curve in the direction sought with a large enough effect; inconclusive = small, poorly fitted or top-dose-only effect, or another doubt; inactive = no such curve, though single readings can be large; an effect the other way counts as inactive or inconclusive. Unless noted, % is set by controls: 0 for no effect and ±100 for the full control effect; potency is the fitted concentration of half-maximal effect.

SMILES	SNCA expr inh	HEK293 tox	HEK293 viab	hNpr1 antagonist	NIH3T3 tox	FLuc inh
Cc1noc2c(NCCN(C)C)cc(-c3ccc(Cl)cc3)nc12	?	45µM*	-16%[87.6 µM]	2%[70.6 µM]	25µM*	i
CN1CCN(c2nc3c(c(=O)[nH]2)CCN(Cc2ccccc2C(F)(F)F)CC3)CC1	-11%	79µM*	-4%	-2%	-30%	i
COc1ccccc1Cn1c(=O)c(C(=O)NCC(F)F)nc2cccnc21	-1%	-5%	-18%	/	-14%	/
CC(C)c1noc(-c2cn(C3CCN(C(=O)c4cccc5[nH]ccc45)CC3)nn2)n1	-9%	45µM*	3%	0%	-23%	i
COc1cccc(CN2CCC3(CC2)NCCc2c3[nH]c3ccccc23)c1	23%	32µM*	-8%[12.5 µM]	-15%	35µM*	i
Cc1cc(C)n(Cc2ccc(C(=O)N3CC[C@@H](n4c(=O)n(C)c5cccnc54)C3)o2)n1	3%	-15%	-10%	/	?	/
OC[C@H]1CCN(c2ccnc3c(C(F)(F)F)cccc23)C[C@H]1O	-2%	?	1%	-1%	-4%	i
COc1ccc(-c2cc3nc4c(c(=O)n3[nH]2)CN(C(=O)Cc2ccc(NC(C)=O)cc2)CC4)cc1	8.9µM*	?	5%	0%	?	?
O=C(C1CCC(N2Cc3cccn3C2=O)CC1)C1CCN([S+](=O)([O-])c2cccs2)CC1 (stereo unspecified)	4%	-23%	2%	/	-27%	/
COc1ccc(-c2cnc([C@@H]3COCCN3Cc3ccc(C)cc3)[nH]2)cc1	0%[87.6 µM]	?	-4%[87.6 µM]	-20%[70.6 µM]	?	i
COc1ccc(C(=O)N2CCC3(CC2)CC(C(C)C)=NO3)cc1	18%[87.6 µM]	-19%[172 µM]	-2%[87.6 µM]	-7%[70.6 µM]	100µM*	i
COc1cccc(C(=O)Nc2ccc3nc(SCc4ccc(C)cc4)sc3c2)c1	33%	/	7%	/	/	/
COC(O)(CC(C)C)C1Oc2cc(C)[nH]c(=O)c2O1 (stereo unspecified)	/	/	0%	/	/	/
CN1c2cc(C(=O)N3CCN(c4ccccc4F)CC3)ccc2C(=O)N2CCCCC21 (stereo unspecified)	-11%	?	17%[12.5 µM]	-2%	-15%	i
CNC(=O)c1cc(C2CC2)nc2c1c(C1CCCN(C(=O)c3ccc(Cl)nc3)C1)nn2C (stereo unspecified)	/	-28%	/	/	?	/
COc1cccc(CN2CCC(Oc3ccc(C(=O)NC4CCCC4)cc3Cl)CC2)c1	-3%	?	-6%	-12%	?	i
Cc1ccc(Nc2ccnc(N3CCC(NC(=O)c4ccc(F)cc4)CC3)n2)cc1	-21%	?	-27%	/	35µM*	/
CN(C)C(=O)N1CCCC1C(=O)N1CCC(N2CCOCC2=O)CC1 (stereo unspecified)	-8%	i	-3%	/	0%	/
c1cc(-c2cc(-c3cn[nH]c3)c3cncn3c2)cc(N2CCOCC2)c1	-30%[87.6 µM]	?	-9%[87.6 µM]	-23%[70.6 µM]	25µM*	i
Cc1cc(Cl)ccc1-n1nc(C)c([C@@H]2C=C[C@@H](NC(=O)CCC(=O)O)C2)c1C	-12%[87.6 µM]	-4%[172 µM]	-1%[87.6 µM]	1%[70.6 µM]	1%[138 µM]	40µM*
CC(C)CCN1CCC(O)(c2csc(CN3CCc4ccccc4C3)n2)CC1	-19%[87.6 µM]	79µM*	-16%[87.6 µM]	5%[70.6 µM]	100µM*	i
Cc1ccc(C2Cn3nnc(C(=O)N4CCC(C(=O)NCc5cccc(F)c5)CC4)c3CO2)cc1 (stereo unspecified)	4%	-2%	1%	-2%	-16%	35µM*
CC1Oc2ccc(NC(=O)C3CCCC3)cc2CN(Cc2ccc(F)cc2)C1=O (stereo unspecified)	-26%	?	-16%	-22%	25µM*	i
CCOc1ccc(NC(=O)Cn2c(N3CCc4ccccc4C3)nc(C)cc2=O)cc1	-23%	40µM*	-13%	-12%	32µM*	i
Cc1ccc(-c2cc(C(=O)N3CCN(c4ncccn4)CC3)c3cnn(C)c3n2)cc1	-14%	?	-19%	/	?	/
SMILES	SNCA expr inh	HEK293 tox	HEK293 viab	hNpr1 antagonist	NIH3T3 tox	FLuc inh
O[C@H]1[C@H](NCc2ccc(-c3ccccc3)cc2)[C@H]2CO[C@H](O2)[C@@H]1Oc1ccccc1	?	89µM*	3%[87.6 µM]	-20%[70.6 µM]	112µM*	i
Cc1nn(-c2ccccc2)c2c1C(C(C)C)N(C1CCCN([S+](=O)([O-])c3cccc(C(F)(F)F)c3)C1)C2=O (stereo unspecified)	/	-9%	/	/	-22%	/
COC1CCN(c2cc(-c3ccccn3)nc3c(C)noc23)CC1	13%[87.6 µM]	63µM*	-4%[87.6 µM]	-1%[70.6 µM]	?	i
N#CC1CCN(C(=O)C2CCCN2Cc2ccc(-c3cncnc3)cc2)CC1 (stereo unspecified)	22%	3%	-11%	/	-8%	/
CC(=O)NC1(C)CCN(Cc2ccc(-c3ccc4ccccc4c3)cc2)C1 (stereo unspecified)	?	28µM*	-10%[87.6 µM]	16µM*	25µM*	?
O=C(NCCC1CCCCC1)c1ccc2nccn2c1	83%[87.6 µM]	50µM*	1%[87.6 µM]	-16%[70.6 µM]	?	?
CCCN1CCN(C(=O)Cn2c(C)ccc(NC(=O)Nc3ccccc3)c2=O)CC1	13%	-3%	7%	8%	i	35µM*
CCOC(=O)C1CCCN(C(=O)c2ccc3nc(-c4ccncc4)oc3c2)C1 (stereo unspecified)	-5%	45µM*	7%	/	?	/
CN1CCCC2(C1)CN(Cc1cccnc1)c1ccc(C(=O)Nc3ccccc3)cc12 (stereo unspecified)	-6%[87.6 µM]	?	0%[87.6 µM]	4%[70.6 µM]	89µM*	i
Cc1cccc(-c2nc3ccc(C(=O)NCC(C)C)cc3o2)n1	?	?	6%[87.6 µM]	/	?	/
O=C(CCCc1ccccc1)N1CC(CO)C2(CCNCC2)C1 (stereo unspecified)	-2%	i	2%	/	i	/
COC(=O)N1CCn2c(nn(-c3ccc([N+](=O)[O-])cc3)c2=O)C1	7%[87.6 µM]	-23%[172 µM]	2%[87.6 µM]	6%[70.6 µM]	-25%[138 µM]	i
CN1CCN(C(=O)c2cc3n(n2)CC(c2ccc(Br)cc2)OC3)CC1 (stereo unspecified)	-27%	40µM*	13%	-11%	?	i
CC1=C[C@@H](CNC(C)C)[C@H](C(C)C)C[C@H]1Cc1nnc(C(C)(C)C)o1	2%[87.6 µM]	-1%[172 µM]	1%[87.6 µM]	-3%[70.6 µM]	-5%[138 µM]	i
N#Cc1cccc(C(=O)N2CC(COc3ccccc3)C3(C2)CN(c2ccccc2)C3)c1 (stereo unspecified)	-21%[87.6 µM]	?	-9%[87.6 µM]	-1%[70.6 µM]	-18%[138 µM]	i
